Screens (PubChem BioAssay)
SMARCA2 activ – SMARCA2 (BRM) function activators, primary screen, cell-based, luminescence, high throughput; activation, % at 9.1 µM; 1% of 370,000 active; MG213 cells, MMTV-luciferase reporter, dexamethasone, overnight; in the data active = activation above about 7.8%;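 note: 0% = vehicle wells and 100% = reference activator wells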
esBAF inh – Bmi1 luciferase reporter increase in mESCs, primary screen, esBAF inhibitor project, mouse ES cells, Bmi1 luciferase knock-in, single point; reporter increase, % at 12.5 µM; AID 602393, 2012; 24 h; 100% = twice the neutral-well signal; 2% of 350,000 active; in the data active = activation above about 40%; inconclusive = no clear call, values can overlap the other calls;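 note: 0% = median of the plate's neutral control wells and 100% = double that signal; a rise in the Bmi1 reporter signal indicates esBAF inhibition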
Vif inh – HIV Vif self-association inhibitors, primary screen, imaging, HEK293T, single point | HEK293T cells, Vif self-association by quenched fluorescence, 24 h | inhibition, % at 7.49 µM | 0.35% of 340,000 active; in the data active = inhibition above about 50%, passing the limit was not always enough; inconclusive = no clear call, values can overlap the other calls; inactive = below about 31%
NR3A LBD binder – binders of NR3A ligand-binding domain, primary screen, biophysical, differential scanning fluorimetry, uHTS; 2.5% of 340,000 active; NR3A LBD differential scanning fluorimetry, Tm shift; 0% = protein alone, 100% = glycine-bound protein; Glutamate receptor ionotropic, NMDA 3A (GRIN3A) ligand-binding domain; Tm shift relative to glycine control, % at 25 µM; AID 1259313, 2017;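 active = melting temperature shift of at least 10% of the positive control shift, at one fixed dose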
SKN-1 inh – suppressors of acrylamide-induced Pgst-4::GFP reporter in worms, primary screen, SKN-1 inhibitor project, whole organism, uHTS, GFP/RFP fluorescence ratio, strain VP596; 0.49% of 360,000 active; C. elegans VP596 Pgst-4::GFP/RFP ratio, 24 h; AID 624304, 2012; inhibition, % at 21.8 µM;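 active = interference check ratio from 0.5 to 1.5 plus GFP to RFP signal ratio inhibition reaching or exceeding a fixed threshold, cut at about 30% in these data, passing the limit was not always enough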
NadD inh – inhibitors of S. aureus NadD, primary screen, biochemical, colorimetric, uHTS; purified NadD enzyme, colorimetric absorbance read-out; Nicotinate-nucleotide adenylyltransferase NadD (Staphylococcus aureus N315); 0.78% of 360,000 active; inhibition, % at 20 µM; AID 602399, 2012; in the data active = inhibition above about 26%
NadD inh conf – inhibitors of S. aureus NadD, confirmation, biochemical, colorimetric, single concentration; shares compounds with NadD inh; purified S. aureus NadD, colorimetric enzyme assay; inhibition, % at 20 µM; 13% of 2,000 active; AID 624309, 2012; in the data active = inhibition mostly above about 42%, no sharp cut-off; inactive = mostly below about 42%
* marks the source's active call; other numbers are inactive results; ? = inconclusive; . = no result shown. In the library only some 5.2% were active in any assay of this set; here they are far more common.

SMILES	SMARCA2 activ	esBAF inh	Vif inh	NR3A LBD binder	SKN-1 inh	NadD inh	NadD inh conf
c1ccc(-c2cc(-c3nnc4n3N=C(c3ccc5ccccc5c3)CS4)[nH]n2)cc1	-1	6	.	6	10	55*	4
CC(C)(C)c1ccc(C(=O)Nc2nonc2-c2nc3ccccc3[nH]2)cc1	0	3	-5	-2	-9	55*	2
Cc1ccc(Cn2c(C(CO)Nc3nc(-c4ccc(Cl)c([N+](=O)[O-])c4)cs3)nc3ccccc32)cc1 (centres undefined)	-2	1	.	26*	14	51*	41
O=C(C[C@H]1C[C@@H]2c3cc(NC(=O)C4CCC4)ccc3O[C@@H]2[C@@H](CO)O1)NCc1ccccn1	.	5	.	.	.	.	.
CN(C)CC(=O)N1CCCCN2[C@@H](CO)[C@H](c3ccc(/C=C/c4ccccc4)cc3)[C@@H]2C1	.	-1	.	.	.	.	.
O=C(NNC(=S)NC(=O)c1cccs1)c1ccc(NC(=O)c2ccccc2)cc1	-4	9	.	23*	19	32*	37
O=C(CN1CCOCC1)N[C@@H]1CC[C@@H](CCn2cc(C3CC3)nn2)O[C@H]1CO	.	3	.	.	.	.	.
COc1cc(Br)cc(/C=C/c2ccc3cccc(O)c3n2)c1O	6	13	10	34*	-11	34*	26
Cc1cc2cc(CN(Cc3cccs3)C(c3nnnn3C(C)(C)C)C(C)C)c3nnnn3c2cc1C (centres undefined)	0	-9	-6	2	-14	31*	3
C[C@H](CO)N1C[C@H](C)[C@H](CN(C)Cc2ccc(-c3ccccc3)cc2)Oc2c(NC(=O)C3CCCCC3)cccc2C1=O	.	-2	.	.	.	.	.
O=C1NC(Cc2ccc(O)cc2)c2nc3ccc(Br)cc3c(=O)n2-c2cc3ccccc3cc21 (centres undefined)	-2	37	.	.	16	31*	4
CCN1[C@@H]2Cn3c(ccc(-c4cccc(F)c4)c3=O)[C@H]1[C@@H](C(=O)NCCCN(C)C)[C@@H]2CO	.	-8	.	.	.	.	.
Cc1noc(C)c1NC(=O)Nc1ccc2c(c1)C(=O)N([C@H](C)CO)C[C@H](C)[C@@H](CN(C)C)O2	.	-2	.	.	.	.	.
COc1ccc(CC(N)c2csc(NC(=O)Nc3ccccc3-c3ccccc3)n2)cc1 (centres undefined)	-1	-10	-4	.	-16	31*	7
C[C@@H]1CCCCO[C@H](CN(C)CC2CCCCC2)[C@H](C)CN([C@H](C)CO)C(=O)c2cc(NC(=O)CCCN(C)C)ccc2O1	.	5	.	.	.	.	.
O=C(N/N=C/c1c(Nc2cccc(C(F)(F)F)c2)nc2ccccn2c1=O)c1ccccc1[N+](=O)[O-]	-1	-3	-5	10*	15	32*	5
CCNc1sc(C(=O)c2cccs2)c(N)c1-c1nc2ccccc2s1	-2	23	-14	21*	1	30*	0
S=c1[nH]nc(-c2cccnc2)n1Cc1ccccc1	-2	-1	-7	0	-1	0	.
COc1ccc(/C=c2/sc3n(c2=O)C(c2ccccc2OC)C2=C(N=3)c3ccccc3CC2)cc1O (centres undefined)	-7	.	-5	4	-8	53*	27
O=C(Nc1ccc([N+](=O)[O-])cc1)Nc1nc(-c2ccc(Cl)s2)cs1	-7	.	-25	416*	6	51*	5
O=C(N/N=C/c1ccc([N+](=O)[O-])o1)c1cc(-c2ccc(-c3ccccc3)cc2)nc2ccccc12	1	.	6	-14	11	70*	10
O=C(N/N=C/c1cc2cc3c(cc2nc1Cl)OCCO3)c1ccccc1O	-2	.	-2	7	16	10	.
COc1ccc(Nc2nc(-c3cc4cccc(OC)c4oc3=O)cs2)cc1	-1	.	.	16*	1	44*	-4
CC(C)n1c(-c2ccc(C(C)(C)C)cc2)n[nH]c1=S	-6	10	.	0	5	29*	12
Cc1cccc2sc(NNC(=O)c3cc(-c4cccs4)nc4ccccc34)nc12	-9	2	-8	-5	20	49*	48*
SMILES	SMARCA2 activ	esBAF inh	Vif inh	NR3A LBD binder	SKN-1 inh	NadD inh	NadD inh conf
Cc1ccc(-c2nc3ccc(C)cn3c2Cc2cccc(Cl)c2)cc1	8	.	.	.	3	7	.
O=C(C[C@@H]1CC[C@@H]2[C@H](COC[C@@H](O)CN2Cc2ccccc2)O1)NCCCN1CCOCC1	.	2	.	.	.	.	.
COc1ccc(Cc2c(C3CCCCC3)nc3c(Cl)cc(C(F)(F)F)cn23)c(C)c1	-3	.	.	.	1	31*	13
CCc1ccc(C(=O)COC(=O)CNC(=O)Cc2ccccc2)cc1	-1	-5	-3	1	4	-10	.
CC1CC(NC(=O)c2c(O)nc3sccn3c2=O)CC(C)(C)C1 (centres undefined)	-1	.	-12	4	5	35*	24
CCOc1ccc(-c2nnc(SCC(=O)Nc3ccc4c(c3)c3ccccc3n4CC)n2N)cc1	-3	-1	37	-2	3	31*	23
COc1ccc(COc2cc(-c3cccc(OC)c3)nc3ccc(NC(=O)c4ccc(Cl)cc4)cc23)cc1	2	-1	1	10	12	59*	11
COc1ccccc1CNC(=O)C[C@H]1C[C@@H]2c3cc(NC(=O)Nc4ccc(C(F)(F)F)cc4)ccc3O[C@@H]2[C@@H](CO)O1	.	4	.	.	.	.	.
Cc1cc(SCC(=O)c2cccc([N+](=O)[O-])c2)nc(=O)[nH]1	.	35	-6	-1	-3	33*	34
C[C@@H]1CN([C@H](C)CO)C(=O)c2cc(NC(=O)Cc3cn(C)c4ccccc34)ccc2O[C@H]1CN(C)S(=O)(=O)c1cccs1	.	8	.	.	.	.	.
COC(=O)C[C@H]1CC[C@@H]2[C@H](COc3ccc(NC(=O)Nc4ccc(C)cc4)cc3C(=O)N2C)O1	.	17	.	.	.	.	.
O=C(Nc1ccc2oc(-c3cccnc3)nc2c1)c1ccc2c(c1)OCCO2	0	.	-3	-16	10	33*	3
CO[C@H]1CN(C)C(=O)c2ccc(NC(=O)Nc3ccc(Cl)cc3)cc2OC[C@@H](C)NC[C@@H]1C	.	0	.	.	.	.	.
